Measured values as given in PubChem BioAssay.
Where “and” joins values, the source holds several entries; their conditions need not be identical. Equal values may be shown once. Calls of active or inactive are those of the source.

Assays:
[1] = tested on: Plasmodium falciparum Sir2 (PF13_0152, Sir2A); assay: pfSir2 binders on small-molecule microarrays, primary screen, biochemical, small-molecule microarray, 635 nm fluorescence (AID 1098); conditions: small-molecule microarray binding, fluorescence 635 nm; higher = more signal;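 note: score merges spot fluorescence intensity with its signal-to-noise ratio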
[2] = small-molecule microarray binders of probe aDKK1, primary screen, biochemical, biotinylated probe, 635/667 nm fluorescence (AID 1099); conditions: higher = more signal;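 note: score merges 667nm spot fluorescence with signal to noise across triplicate slides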
[3] = small-molecule microarray binders of probe aCHRDL2, primary screen, biochemical, biotinylated probe, 635/667 nm fluorescence (AID 1100); conditions: higher = more signal
[4] = splicing luciferase reporter signal modulators, primary screen, spliceosome inhibition project, cell-based, HEK293, splice +/- reporter (AID 1101); conditions: luminescence, 24 h, higher = more signal, called active from +8 up or from −8 down;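 note: HEK293 cells carrying a splicing-competent luciferase reporter gene; test concentration not given here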
[5] = target: Fibroblast growth factor 10 (Homo sapiens) (UniProt O15520); assay: FGF10 binders on small-molecule microarrays, primary screen, biochemical, small-molecule microarray, 635 nm fluorescence (AID 1102); conditions: FGF10 binding, fluorescence 635 nm, higher = more signal
[6] = tested on: glycogen synthase kinase-3 (GSK3A per assay name; protocol says GSK3B); assay: GSK3 binders on small-molecule microarrays, primary screen, biochemical, small-molecule microarray, 635 nm fluorescence, GSK3A (AID 1103); conditions: small-molecule microarray binding, fluorescence 635 nm; higher = more signal; note: the record names both GSK3A and GSK3B
[7] = target: Epidermal growth factor receptor (Homo sapiens) (UniProt P00533); assay: EGFR binders on small-molecule microarrays, primary screen, biochemical, small-molecule microarray, 635 nm fluorescence (AID 1104); conditions: EGFR binding, higher = more signal;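 note: score merges 667 nm emission intensity with spot signal to noise over triplicate slides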
[8] = target: Follistatin-related protein 3 (Homo sapiens) (UniProt O95633); assay: FSTL3 binders on small-molecule microarrays, primary screen, biochemical, small-molecule microarray, 635 nm fluorescence (AID 1105); conditions: FSTL3 binding, higher = more signal;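 note: score merges emission near 667 nm and signal to noise per printed spot across three slides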
[9] = target: Dickkopf-related protein 1 (Homo sapiens) (UniProt O94907); assay: DKK1 binders on small-molecule microarrays, primary screen, biochemical, small-molecule microarray, 635 nm fluorescence scan (AID 1106); conditions: DKK1 binding, higher = more signal;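 note: score merges emission near 667 nm with signal to noise over three replicate slides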
[10] = tested on: Inhibin beta A chain (activin A); assay: INHBA (activin A) binders on microarrays, primary screen, biochemical, small-molecule microarray, 635 nm fluorescence scan (AID 1107); conditions: small-molecule microarray binding, higher = more signal;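 note: mouse activin A protein probed at 4.33 µg/mL on printed slides; score merges bound-protein fluorescence near 667 nm with spot signal-to-noise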
[11] = tested on: Human papillomavirus type 1a protein E7 (residues 44-93); assay: HPV1a E7 fragment binders on microarrays, primary screen, biochemical, small-molecule microarray, residues 44-93, 635 nm fluorescence (AID 1108); conditions: small-molecule microarray binding, fluorescence 635 nm; higher = more signal;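 note: E7 fragment applied at 1 µg/mL in TBST for 1 h at 4 C; score combines spot fluorescence with its signal to noise ratio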
[12] = modulators of HCV replicon luciferase signal, primary screen, HCV replication inhibitor project, Huh7 cells, luciferase reporter (AID 1109); conditions: 48 h, higher = more signal;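 note: huh7 hepatoma cells harbouring a luciferase neomycin HCV replicon reporter; luciferase luminescence as measure of HCV replicon replication; test concentration not given here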
[13] = target: Left-right determination factor 2 (Homo sapiens) (UniProt O00292); assay: LEFTY2 binders on small-molecule microarrays, primary screen, biochemical, small-molecule microarray, 635 nm fluorescence scan (AID 1110); conditions: LEFTY2 binding, higher = more signal
[14] = target: Calmodulin-1 (Homo sapiens) (UniProt P0DP23); assay: CALM1 binders on microarrays, EGTA buffer, profiling panel, biochemical, small-molecule microarray, Cy5-labelled CALM1 (AID 1111); conditions: Cy5-CALM1 binding fluorescence, higher = more signal;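 note: labelled calmodulin applied in Tris saline Tween buffer holding calcium plus EGTA and DTT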
[15] = target: Calmodulin-1 (Homo sapiens) (UniProt P0DP23); assay: calcium-bound CALM1 binders on microarrays, profiling panel, artefact control for SMM control-protein annotation, biochemical, small-molecule microarray, Cy5-labelled CALM1, plus calcium (AID 1112); conditions: Cy5-CALM1 binding fluorescence, higher = more signal;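 note: score merges spot fluorescence with signal to noise from triplicate slides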
[16] = small-molecule microarray binders of probe aWnt5a, primary screen, biochemical, biotinylated probe, 635/667 nm fluorescence (AID 1113); conditions: higher = more signal;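 note: score merges 667 nm fluorescence intensity with signal-to-noise per printed feature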
[17] = small-molecule microarray binders of probe aShh, primary screen, biochemical, biotinylated probe, 635/667 nm fluorescence (AID 1114); conditions: higher = more signal;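 note: probe is biotin-labelled aShh protein from a stem cell growth factor screen; measures binding of labelled protein to compounds printed on the slide; score merges feature fluorescence at 667 nm with signal-to-noise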
[18] = small-molecule microarray binders of probe aNog, primary screen, biochemical, biotinylated probe, 635/667 nm fluorescence (AID 1115); conditions: higher = more signal;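 note: probe is biotinylated aNog protein used at 0.15 µg/mL for 1 h at 4 C; z-score combines 667 nm fluorescence of each spot with its signal to noise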
[19] = target: Torsin-1A-interacting protein 1 (Homo sapiens) (UniProt Q5JTV8); assay: LAP1 binders from COS7 cell lysate, primary screen, small-molecule microarray, 635/667 nm fluorescence (AID 1116); conditions: COS7-hLAP1 lysate binding, 635 nm fluorescence, higher = more signal
[20] = target: Alpha-bungarotoxin (Bungarus multicinctus) (UniProt P60615); assay: alpha-bungarotoxin binders on microarray, profiling panel, artefact control for SMM control protein annotation, biochemical, small-molecule microarray, Alexa647 label, 635/667 nm fluorescence (AID 1117); conditions: alpha-BTX-A647 binding fluorescence, higher = more signal
Chain of Alpha-bungarotoxin (Bungarus multicinctus) (P60615 whole entry, looked up): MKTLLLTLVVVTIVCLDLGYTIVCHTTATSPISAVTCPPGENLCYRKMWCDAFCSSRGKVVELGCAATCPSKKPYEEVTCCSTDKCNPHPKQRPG

Chain of Fibroblast growth factor 10 (Homo sapiens) (O15520 whole entry, looked up): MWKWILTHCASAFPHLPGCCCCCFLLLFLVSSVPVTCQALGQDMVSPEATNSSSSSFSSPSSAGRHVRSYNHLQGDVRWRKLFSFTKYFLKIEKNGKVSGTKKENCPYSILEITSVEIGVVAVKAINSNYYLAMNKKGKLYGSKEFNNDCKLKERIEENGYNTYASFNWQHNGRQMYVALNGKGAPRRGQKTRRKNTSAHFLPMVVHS
Chain of Torsin-1A-interacting protein 1 (Homo sapiens) (Q5JTV8 whole entry, looked up): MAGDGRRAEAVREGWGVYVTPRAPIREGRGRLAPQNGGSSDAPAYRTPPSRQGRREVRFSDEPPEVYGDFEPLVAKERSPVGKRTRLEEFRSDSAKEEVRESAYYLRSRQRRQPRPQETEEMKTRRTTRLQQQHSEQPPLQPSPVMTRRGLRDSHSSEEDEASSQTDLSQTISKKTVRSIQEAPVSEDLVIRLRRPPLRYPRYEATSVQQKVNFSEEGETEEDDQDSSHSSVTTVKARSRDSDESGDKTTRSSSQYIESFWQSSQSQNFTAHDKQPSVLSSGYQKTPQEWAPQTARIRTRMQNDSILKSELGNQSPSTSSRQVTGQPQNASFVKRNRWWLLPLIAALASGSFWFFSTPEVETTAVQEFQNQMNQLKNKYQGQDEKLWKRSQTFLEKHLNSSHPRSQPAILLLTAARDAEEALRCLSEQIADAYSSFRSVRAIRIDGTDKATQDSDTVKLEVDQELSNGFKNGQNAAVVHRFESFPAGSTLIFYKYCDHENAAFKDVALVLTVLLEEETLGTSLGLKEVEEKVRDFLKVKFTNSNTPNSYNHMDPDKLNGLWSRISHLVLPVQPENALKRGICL
Chain of Follistatin-related protein 3 (Homo sapiens) (O95633 whole entry, looked up): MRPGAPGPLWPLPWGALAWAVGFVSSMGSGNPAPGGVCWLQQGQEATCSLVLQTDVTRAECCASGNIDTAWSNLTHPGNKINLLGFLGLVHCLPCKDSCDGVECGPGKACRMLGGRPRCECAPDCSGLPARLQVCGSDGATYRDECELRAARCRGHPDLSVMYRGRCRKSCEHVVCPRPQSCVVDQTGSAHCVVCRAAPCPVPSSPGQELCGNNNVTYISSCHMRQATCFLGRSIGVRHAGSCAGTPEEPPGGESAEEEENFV
Chain of Dickkopf-related protein 1 (Homo sapiens) (O94907 whole entry, looked up): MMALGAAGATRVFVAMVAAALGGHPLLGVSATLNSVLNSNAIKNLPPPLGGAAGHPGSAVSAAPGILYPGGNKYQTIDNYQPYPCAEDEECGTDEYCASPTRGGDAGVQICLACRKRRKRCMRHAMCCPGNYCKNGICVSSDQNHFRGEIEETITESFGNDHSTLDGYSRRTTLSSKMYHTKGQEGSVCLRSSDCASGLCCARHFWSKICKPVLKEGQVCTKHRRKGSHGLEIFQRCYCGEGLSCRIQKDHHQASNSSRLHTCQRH
Chain of Left-right determination factor 2 (Homo sapiens) (O00292 whole entry, looked up): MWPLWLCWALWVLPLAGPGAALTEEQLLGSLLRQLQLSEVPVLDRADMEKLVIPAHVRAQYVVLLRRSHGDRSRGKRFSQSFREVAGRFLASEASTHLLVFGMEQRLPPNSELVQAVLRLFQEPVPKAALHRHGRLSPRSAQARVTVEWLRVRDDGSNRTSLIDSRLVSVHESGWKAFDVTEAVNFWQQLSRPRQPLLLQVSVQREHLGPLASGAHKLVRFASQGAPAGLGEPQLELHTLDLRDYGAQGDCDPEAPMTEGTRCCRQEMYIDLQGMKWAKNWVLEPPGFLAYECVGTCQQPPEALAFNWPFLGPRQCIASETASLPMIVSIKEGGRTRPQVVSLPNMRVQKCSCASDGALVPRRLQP
Chain of Epidermal growth factor receptor (Homo sapiens) (P00533 whole entry, looked up): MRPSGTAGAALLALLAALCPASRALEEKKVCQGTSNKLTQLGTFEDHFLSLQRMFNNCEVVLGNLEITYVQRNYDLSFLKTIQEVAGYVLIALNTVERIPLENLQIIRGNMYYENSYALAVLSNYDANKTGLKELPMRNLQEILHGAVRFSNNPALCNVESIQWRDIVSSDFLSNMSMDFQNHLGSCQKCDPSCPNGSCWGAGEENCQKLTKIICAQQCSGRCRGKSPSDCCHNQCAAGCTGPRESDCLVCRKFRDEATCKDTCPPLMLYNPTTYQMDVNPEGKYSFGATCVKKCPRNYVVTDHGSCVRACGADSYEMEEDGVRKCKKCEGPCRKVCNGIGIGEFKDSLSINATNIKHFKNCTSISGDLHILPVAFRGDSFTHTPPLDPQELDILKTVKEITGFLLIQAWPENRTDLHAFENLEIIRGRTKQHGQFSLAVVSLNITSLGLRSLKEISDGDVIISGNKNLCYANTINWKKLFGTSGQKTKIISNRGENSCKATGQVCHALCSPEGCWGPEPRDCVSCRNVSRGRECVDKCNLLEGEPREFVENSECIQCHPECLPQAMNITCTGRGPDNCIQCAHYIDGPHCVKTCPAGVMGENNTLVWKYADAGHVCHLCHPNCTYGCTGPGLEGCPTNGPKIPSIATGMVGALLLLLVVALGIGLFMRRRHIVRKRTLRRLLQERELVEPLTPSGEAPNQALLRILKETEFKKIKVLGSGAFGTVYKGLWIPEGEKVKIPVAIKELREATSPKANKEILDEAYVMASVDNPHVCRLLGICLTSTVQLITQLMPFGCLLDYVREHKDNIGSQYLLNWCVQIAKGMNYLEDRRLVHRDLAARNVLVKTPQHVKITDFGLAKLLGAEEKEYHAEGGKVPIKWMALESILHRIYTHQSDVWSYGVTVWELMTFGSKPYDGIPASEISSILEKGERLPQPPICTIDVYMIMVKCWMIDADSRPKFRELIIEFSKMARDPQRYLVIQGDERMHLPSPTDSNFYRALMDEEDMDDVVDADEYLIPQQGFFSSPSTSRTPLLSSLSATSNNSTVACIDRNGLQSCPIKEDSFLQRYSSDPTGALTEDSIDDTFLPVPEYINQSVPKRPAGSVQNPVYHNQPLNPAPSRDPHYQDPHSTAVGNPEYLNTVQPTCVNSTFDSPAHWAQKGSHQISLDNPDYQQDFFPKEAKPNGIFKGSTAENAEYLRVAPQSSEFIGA

## CC(=O)OC[C@H]1O[C@H](C#CC(C)(C)C)C=C[C@@H]1OC(C)=O
[1]
  composite z-score: 0.731
[2]
  composite z-score: 0.202
[3]
  composite z-score: -0.508
[4]
  z-score: 1.16 (inactive)
[5]
  composite z-score: 0.871
[6]
  composite z-score: 0.225
[7]
  composite z-score: 0.274
[8]
  composite z-score: 1.31
[9]
  composite z-score: 0.535
[10]
  composite z-score: -0.209
[11]
  composite z-score: 1.31
[12]
  z-score: -1.94
[13]
  composite z-score: 0.934
[14]
  composite z-score: 0.957
[15]
  composite z-score: 0.189
[16]
  composite z-score: -0.191
[17]
  composite z-score: 0.0596
[18]
  composite z-score: -0.433
[19]
  composite z-score: 0.852
[20]
  composite z-score: 1.09

## COc1ccc(-c2ccc3c(n2)CCCN3CC(O)CN2CCCc3nc(-c4ccc(Br)cc4)ccc32)cc1 (stereo not given)
[1]
  composite z-score: 1.01 and 0.727
[2]
  composite z-score: 0.507 and 0.293
[3]
  composite z-score: 0.0498 and 0.803
[4]
  z-score: 0.0317 (inactive) and -0.356 (inactive)
[5]
  composite z-score: 0.829 and 0.6
[6]
  composite z-score: 0.682 and 0.382
[7]
  composite z-score: 0.476 and 0.459
[8]
  composite z-score: 0.868 and 0.601
[9]
  composite z-score: 0.372 and 0.291
[10]
  composite z-score: 1.33 and -1.05
[11]
  composite z-score: 0.363 and -0.763
[12]
  z-score: -2.44 and -0.174
[13]
  composite z-score: 0.61 and 0.922
[14]
  composite z-score: 0.347 and 0.413
[15]
  composite z-score: 0.116 and -0.108
[16]
  composite z-score: 0.0994 and -0.006
[17]
  composite z-score: 0.896 and 0.233
[18]
  composite z-score: 0.202 and 0.309
[19]
  composite z-score: 0.498 and 0.282
[20]
  composite z-score: 2.04 and 1.76

## C=C[C@@H](OC)[C@H](O)c1ccc(O)c(F)c1
[1]
  composite z-score: 0.767 and -0.815
[2]
  composite z-score: -0.324 and -0.472
[3]
  composite z-score: 0.576 and 0.268
[4]
  z-score: -0.668 (inactive) and -2.09 (inactive)
[5]
  composite z-score: -1.19 and -1.46
[6]
  composite z-score: -1.5 and -1.29
[7]
  composite z-score: -1.59 and -0.277
[8]
  composite z-score: -2.7 and -1.75
[9]
  composite z-score: -1.37 and -0.856
[10]
  composite z-score: -2.04 and -0.759
[11]
  composite z-score: -0.829 and -1.4
[12]
  z-score: 0.0695 and 0.896
[13]
  composite z-score: -1.68 and -1.07
[14]
  composite z-score: -0.692 and -1.45
[15]
  composite z-score: -0.898 and -1.11
[16]
  composite z-score: -0.328 and -0.268
[17]
  composite z-score: -0.0553 and -0.0709
[18]
  composite z-score: -0.564 and -0.908
[19]
  composite z-score: -0.104 and -0.362
[20]
  composite z-score: -1.14 and -0.617

## CO[C@@H]1COC(=O)CC=C[C@H](C)COC(=O)[C@H](C)NC(=O)CC=C[C@H]1C
[1]
  composite z-score: 0.237
[2]
  composite z-score: -0.525
[3]
  composite z-score: -0.774
[4]
  z-score: -0.401 (inactive)
[5]
  composite z-score: 0.754
[6]
  composite z-score: 0.736
[7]
  composite z-score: 0.715
[8]
  composite z-score: 0.829
[9]
  composite z-score: 0.951
[10]
  composite z-score: 0.249
[11]
  composite z-score: -0.103
[12]
  z-score: -0.394
[13]
  composite z-score: 0.663
[14]
  composite z-score: -0.76
[15]
  composite z-score: -0.754
[16]
  composite z-score: -0.13
[17]
  composite z-score: 0.178
[18]
  composite z-score: -0.118
[19]
  composite z-score: 0.542
[20]
  composite z-score: -0.711

## COC(=O)[C@@]1(Cc2ccccc2)[C@H]2c3cc(C(=O)N(C)C)n(C[C@H](O)CO)c3C[C@H]2CN1C(=O)c1ccccc1
[1]
  composite z-score: 0.544 and 0.831
[2]
  composite z-score: 0.781 and 0.66
[3]
  composite z-score: 0.761 and 1.21
[4]
  z-score: -2.37 (inactive) and 1.46 (inactive)
[5]
  composite z-score: -0.397 and 0.483
[6]
  composite z-score: -0.137 and -0.227
[7]
  composite z-score: -0.647 and 0.374
[8]
  composite z-score: -0.397 and 0.0048
[9]
  composite z-score: -0.907 and -0.236
[10]
  composite z-score: 0.985 and 1.1
[11]
  composite z-score: 1.13 and -0.569
[12]
  z-score: -0.38 and -0.668
[13]
  composite z-score: -0.724 and 0.396
[14]
  composite z-score: 0.205 and 2.39
[15]
  composite z-score: 0.696 and 0.624
[16]
  composite z-score: -0.0346 and 0.0297
[17]
  composite z-score: 1.03 and 0.0469
[18]
  composite z-score: 0.373 and 1.04
[19]
  composite z-score: 2.36 and 1.1
[20]
  composite z-score: -0.33 and 0.13

## COC(=O)C1=C(C)N(Cc2ccccc2)C2=C3C(=O)N(c4ccccc4)C(=O)[C@@H]3[C@@](O)(C(=O)OC)C(=O)N2[C@@H]1c1ccccc1
[1]
  composite z-score: -0.0191 and 0.501
[2]
  composite z-score: -0.0254 and -0.186
[3]
  composite z-score: -0.914 and -0.616
[4]
  z-score: 0.0988 (inactive) and -2.38 (inactive)
[5]
  composite z-score: 1.17 and 0.553
[6]
  composite z-score: 0.387 and 0.542
[7]
  composite z-score: 0.566 and 0.369
[8]
  composite z-score: 0.802 and 0.527
[9]
  composite z-score: 0.603 and 0.58
[10]
  composite z-score: -0.042 and -0.581
[11]
  composite z-score: -0.996 and 0.49
[12]
  z-score: -0.0822 and -0.147
[13]
  composite z-score: 0.269 and 0.49
[14]
  composite z-score: -0.101 and -0.0398
[15]
  composite z-score: -0.65 and -0.381
[16]
  composite z-score: -0.124 and -0.0405
[17]
  composite z-score: 0.151 and 0.318
[18]
  composite z-score: 0.0954 and -0.43
[19]
  composite z-score: 0.792 and 1.32
[20]
  composite z-score: 0.231 and 1.87

## CCOC(=O)c1ccc(NC(=O)O[C@H]2[C@H](OC(=O)Nc3ccccc3)[C@@H](OC(=O)Nc3ccccc3)[C@@H](OC)O[C@@H]2CO)cc1
[1]
  composite z-score: 1.54 and 1.64
[2]
  composite z-score: 1
[3]
  composite z-score: 0.861 and 0.911
[4]
  z-score: 1.59 (inactive) and -0.984 (inactive)
[5]
  composite z-score: 1.13 and 1.42
[6]
  composite z-score: 1.24 and 1.34
[7]
  composite z-score: 0.329 and 0.0234
[8]
  composite z-score: 1.34 and 1.42
[9]
  composite z-score: 0.414 and 0.17
[10]
  composite z-score: 0.375 and 0.563
[11]
  composite z-score: 0.249 and 1.18
[12]
  z-score: -3.3 and -1.82
[13]
  composite z-score: 0.772 and 0.53
[14]
  composite z-score: 2.04 and 1.81
[15]
  composite z-score: 0.114 and -0.0271
[16]
  composite z-score: 0.0618 and 0.199
[17]
  composite z-score: 0.613 and 0.204
[18]
  composite z-score: 1.32 and 0.386
[19]
  composite z-score: 1.2 and 1.5
[20]
  composite z-score: 2.04 and 1.85

## C[C@@H](c1ccccc1)N1C(=O)[C@H]2[C@H]3[C@H](O)[C@H](O)CC(=O)[C@@H]3CC[C@H]2C1=O
[1]
  composite z-score: 0.11
[2]
  composite z-score: -0.152
[3]
  composite z-score: -0.706
[4]
  z-score: -1.26 (inactive)
[5]
  composite z-score: 0.685
[6]
  composite z-score: 0.59
[7]
  composite z-score: 0.43
[8]
  composite z-score: 0.599
[9]
  composite z-score: 0.943
[10]
  composite z-score: -0.838
[11]
  composite z-score: 0.189
[12]
  z-score: 0.265
[13]
  composite z-score: 0.574
[14]
  composite z-score: 0.377
[15]
  composite z-score: -0.241
[16]
  composite z-score: -0.119
[17]
  composite z-score: 0.163
[18]
  composite z-score: -0.387
[19]
  composite z-score: 0.49
[20]
  composite z-score: -0.0104
